These results are taken from ChEMBL document CHEMBL2218924, “A broad activity screen in support of a chemogenomic map for kinase signalling research and drug discovery” (Biochem J, 2013).

Assay [1] addresses Tyrosine-protein kinase SYK (Homo sapiens) (UniProt P43405). The note with it: at 10 µM.
Assay [2] deals with T1, Mitogen-activated protein kinase kinase kinase 7 (Homo sapiens) (UniProt O43318).
T1 sequence (whole entry): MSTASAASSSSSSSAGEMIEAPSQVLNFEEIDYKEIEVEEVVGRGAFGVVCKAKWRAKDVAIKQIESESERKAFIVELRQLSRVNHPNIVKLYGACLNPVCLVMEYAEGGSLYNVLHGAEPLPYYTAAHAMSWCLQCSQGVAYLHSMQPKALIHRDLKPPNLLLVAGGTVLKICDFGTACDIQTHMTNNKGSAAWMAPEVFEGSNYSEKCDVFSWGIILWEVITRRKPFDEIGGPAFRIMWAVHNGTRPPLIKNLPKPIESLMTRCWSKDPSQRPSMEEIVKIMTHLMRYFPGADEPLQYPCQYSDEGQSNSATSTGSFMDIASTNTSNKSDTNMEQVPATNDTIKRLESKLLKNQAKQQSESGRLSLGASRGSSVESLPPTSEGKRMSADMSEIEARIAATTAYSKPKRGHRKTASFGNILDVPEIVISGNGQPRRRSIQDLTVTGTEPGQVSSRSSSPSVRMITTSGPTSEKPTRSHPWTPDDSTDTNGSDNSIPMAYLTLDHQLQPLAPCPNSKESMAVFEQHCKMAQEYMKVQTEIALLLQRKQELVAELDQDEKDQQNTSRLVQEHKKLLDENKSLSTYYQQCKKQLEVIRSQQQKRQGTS
The note with it: at 1 µM.

For assay [3], the target named is T1, Mitogen-activated protein kinase kinase kinase 7 (Homo sapiens). The note with it: at 10 µM.
The target of assay [4] is T2, Serine/threonine-protein kinase TAO1 (Homo sapiens) (UniProt Q7L7X3).
T2 sequence (whole entry): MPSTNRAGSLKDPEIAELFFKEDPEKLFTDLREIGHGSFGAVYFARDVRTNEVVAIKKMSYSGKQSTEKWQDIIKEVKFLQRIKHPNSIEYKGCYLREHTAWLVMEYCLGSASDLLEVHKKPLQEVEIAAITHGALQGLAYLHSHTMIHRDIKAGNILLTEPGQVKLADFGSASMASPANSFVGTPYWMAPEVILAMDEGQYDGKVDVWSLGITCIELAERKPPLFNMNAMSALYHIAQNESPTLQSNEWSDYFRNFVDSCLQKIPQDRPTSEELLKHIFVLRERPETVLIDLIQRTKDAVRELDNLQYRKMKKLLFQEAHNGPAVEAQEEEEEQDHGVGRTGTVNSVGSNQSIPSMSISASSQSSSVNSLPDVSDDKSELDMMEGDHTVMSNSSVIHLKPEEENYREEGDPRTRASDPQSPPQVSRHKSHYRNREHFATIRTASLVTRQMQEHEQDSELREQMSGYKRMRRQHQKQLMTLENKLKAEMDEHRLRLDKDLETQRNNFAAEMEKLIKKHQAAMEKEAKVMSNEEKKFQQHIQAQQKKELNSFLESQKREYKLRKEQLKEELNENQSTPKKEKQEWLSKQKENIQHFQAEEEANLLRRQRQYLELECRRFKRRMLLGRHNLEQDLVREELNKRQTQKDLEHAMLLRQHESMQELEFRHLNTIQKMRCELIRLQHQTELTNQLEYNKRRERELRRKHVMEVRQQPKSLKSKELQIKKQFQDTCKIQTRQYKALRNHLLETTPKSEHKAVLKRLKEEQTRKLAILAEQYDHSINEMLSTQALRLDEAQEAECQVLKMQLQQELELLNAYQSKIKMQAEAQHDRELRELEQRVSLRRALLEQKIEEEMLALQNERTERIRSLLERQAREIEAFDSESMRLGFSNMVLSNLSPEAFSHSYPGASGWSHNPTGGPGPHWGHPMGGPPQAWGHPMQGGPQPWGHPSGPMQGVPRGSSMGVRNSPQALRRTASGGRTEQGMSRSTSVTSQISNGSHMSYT
As to conditions: at 10 µM.

The target in assay [5] is T3, Serine/threonine-protein kinase TAO2 (Homo sapiens) (UniProt Q9UL54).
T3 sequence (whole entry): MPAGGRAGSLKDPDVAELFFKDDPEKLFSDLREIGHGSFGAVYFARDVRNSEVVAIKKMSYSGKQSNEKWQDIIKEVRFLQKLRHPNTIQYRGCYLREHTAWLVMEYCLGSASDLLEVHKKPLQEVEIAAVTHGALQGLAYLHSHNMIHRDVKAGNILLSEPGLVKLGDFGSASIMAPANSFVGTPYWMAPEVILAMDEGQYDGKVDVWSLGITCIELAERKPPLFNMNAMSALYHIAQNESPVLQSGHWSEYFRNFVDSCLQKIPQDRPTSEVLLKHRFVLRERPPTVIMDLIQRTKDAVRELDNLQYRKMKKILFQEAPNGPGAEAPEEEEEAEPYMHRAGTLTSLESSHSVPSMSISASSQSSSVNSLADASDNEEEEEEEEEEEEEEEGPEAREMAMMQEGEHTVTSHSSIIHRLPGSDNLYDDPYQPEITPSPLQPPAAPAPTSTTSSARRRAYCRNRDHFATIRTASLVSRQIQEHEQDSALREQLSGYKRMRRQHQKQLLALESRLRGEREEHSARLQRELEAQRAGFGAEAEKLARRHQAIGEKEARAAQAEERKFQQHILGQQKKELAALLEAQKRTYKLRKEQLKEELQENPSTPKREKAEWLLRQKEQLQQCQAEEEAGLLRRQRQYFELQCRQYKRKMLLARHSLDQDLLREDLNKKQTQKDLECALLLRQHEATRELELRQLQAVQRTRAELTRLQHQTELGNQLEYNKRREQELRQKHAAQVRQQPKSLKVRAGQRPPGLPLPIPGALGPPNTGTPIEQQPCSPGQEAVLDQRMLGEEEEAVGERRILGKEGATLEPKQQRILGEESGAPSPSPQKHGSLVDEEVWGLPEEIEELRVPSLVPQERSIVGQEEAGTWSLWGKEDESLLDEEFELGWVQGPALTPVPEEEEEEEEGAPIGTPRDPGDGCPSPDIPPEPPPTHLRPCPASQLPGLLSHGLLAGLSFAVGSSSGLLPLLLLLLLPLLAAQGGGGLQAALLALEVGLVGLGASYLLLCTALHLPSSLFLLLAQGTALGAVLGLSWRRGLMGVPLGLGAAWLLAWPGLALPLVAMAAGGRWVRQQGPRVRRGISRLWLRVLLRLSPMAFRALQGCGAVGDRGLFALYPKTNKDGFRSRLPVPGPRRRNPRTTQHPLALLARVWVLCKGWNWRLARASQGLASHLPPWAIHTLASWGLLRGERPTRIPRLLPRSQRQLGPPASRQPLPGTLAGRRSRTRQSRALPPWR
As to conditions: at 1 µM.

Assay [6] deals with T3, Serine/threonine-protein kinase TAO2 (Homo sapiens). The note with it: at 10 µM.
The target in assay [7] is T4, Serine/threonine-protein kinase TAO3 (Homo sapiens) (UniProt Q9H2K8).
T4 sequence (whole entry): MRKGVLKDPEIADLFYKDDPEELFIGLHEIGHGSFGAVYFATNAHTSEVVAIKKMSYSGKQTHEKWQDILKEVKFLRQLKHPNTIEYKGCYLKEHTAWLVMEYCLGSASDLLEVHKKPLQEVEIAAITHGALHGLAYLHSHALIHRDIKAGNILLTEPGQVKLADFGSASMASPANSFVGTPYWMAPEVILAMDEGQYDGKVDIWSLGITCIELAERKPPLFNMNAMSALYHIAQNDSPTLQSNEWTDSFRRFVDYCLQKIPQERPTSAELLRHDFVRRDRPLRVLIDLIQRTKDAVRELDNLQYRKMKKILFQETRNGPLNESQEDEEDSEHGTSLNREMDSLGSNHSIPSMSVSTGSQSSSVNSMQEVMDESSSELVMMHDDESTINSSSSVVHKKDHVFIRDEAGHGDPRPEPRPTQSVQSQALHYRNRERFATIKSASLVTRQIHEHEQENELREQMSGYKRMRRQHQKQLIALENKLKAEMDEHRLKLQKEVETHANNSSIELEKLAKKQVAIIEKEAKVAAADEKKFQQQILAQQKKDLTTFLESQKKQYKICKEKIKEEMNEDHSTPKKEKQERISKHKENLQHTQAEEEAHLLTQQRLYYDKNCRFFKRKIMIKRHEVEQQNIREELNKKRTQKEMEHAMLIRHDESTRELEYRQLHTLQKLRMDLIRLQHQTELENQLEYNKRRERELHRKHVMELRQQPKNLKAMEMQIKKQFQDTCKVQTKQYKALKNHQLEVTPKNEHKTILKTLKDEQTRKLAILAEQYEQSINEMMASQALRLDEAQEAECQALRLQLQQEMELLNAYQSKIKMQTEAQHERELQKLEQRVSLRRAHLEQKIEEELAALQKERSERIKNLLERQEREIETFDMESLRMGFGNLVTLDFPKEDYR
The note with it: at 1 µM.

Assay [8] has as its target T4, Serine/threonine-protein kinase TAO3 (Homo sapiens). The note with it: at 10 µM.
Assay [9] has as its target T5, Serine/threonine-protein kinase TBK1 (Homo sapiens) (UniProt Q9UHD2).
T5 sequence (whole entry): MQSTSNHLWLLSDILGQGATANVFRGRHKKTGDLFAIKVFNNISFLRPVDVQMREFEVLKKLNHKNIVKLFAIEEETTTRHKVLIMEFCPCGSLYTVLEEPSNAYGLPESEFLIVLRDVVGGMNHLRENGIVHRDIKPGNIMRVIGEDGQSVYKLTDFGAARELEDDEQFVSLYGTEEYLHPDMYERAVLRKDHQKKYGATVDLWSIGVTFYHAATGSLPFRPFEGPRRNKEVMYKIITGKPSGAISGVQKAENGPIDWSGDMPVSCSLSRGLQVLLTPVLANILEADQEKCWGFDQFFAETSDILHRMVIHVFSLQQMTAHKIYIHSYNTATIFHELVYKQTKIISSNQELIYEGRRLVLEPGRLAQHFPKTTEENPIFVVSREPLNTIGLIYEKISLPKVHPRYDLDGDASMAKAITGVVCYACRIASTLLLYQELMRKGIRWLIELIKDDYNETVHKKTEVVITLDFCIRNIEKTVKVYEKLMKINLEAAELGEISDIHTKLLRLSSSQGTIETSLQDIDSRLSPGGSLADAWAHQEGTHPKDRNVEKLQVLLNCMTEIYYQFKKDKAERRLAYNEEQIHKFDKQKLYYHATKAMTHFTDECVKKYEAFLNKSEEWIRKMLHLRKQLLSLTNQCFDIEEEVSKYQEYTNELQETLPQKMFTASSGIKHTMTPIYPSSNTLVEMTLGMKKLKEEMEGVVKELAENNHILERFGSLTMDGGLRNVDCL
The note with it: at 1 µM.

The target in assay [10] is T5, Serine/threonine-protein kinase TBK1 (Homo sapiens). As to conditions: at 10 µM.
Assay [11] addresses T6, TGF-beta receptor type-1 (Homo sapiens) (UniProt P36897).
T6 sequence (whole entry): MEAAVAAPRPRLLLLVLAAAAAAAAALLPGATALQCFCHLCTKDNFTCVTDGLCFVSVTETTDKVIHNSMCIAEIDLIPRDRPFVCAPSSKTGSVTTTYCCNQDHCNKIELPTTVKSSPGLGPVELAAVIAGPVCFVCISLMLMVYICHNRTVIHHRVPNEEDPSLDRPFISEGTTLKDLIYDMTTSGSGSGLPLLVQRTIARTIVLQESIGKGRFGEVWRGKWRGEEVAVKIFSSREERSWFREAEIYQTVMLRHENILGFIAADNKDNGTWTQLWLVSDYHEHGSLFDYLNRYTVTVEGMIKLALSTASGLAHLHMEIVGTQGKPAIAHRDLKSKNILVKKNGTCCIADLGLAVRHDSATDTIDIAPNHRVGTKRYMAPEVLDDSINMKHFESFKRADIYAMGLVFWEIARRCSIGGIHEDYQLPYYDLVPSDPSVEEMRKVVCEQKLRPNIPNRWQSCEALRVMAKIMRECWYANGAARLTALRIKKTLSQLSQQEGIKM
The note with it: at 1 µM.

Assay [12] addresses T6, TGF-beta receptor type-1 (Homo sapiens). As to conditions: at 10 µM.
For assay [13], the target named is Insulin-like growth factor 1 receptor (Homo sapiens) (UniProt P08069). As to conditions: at 10 µM.
Sequence of Insulin-like growth factor 1 receptor (Homo sapiens) (P08069 31-736 limits assumed): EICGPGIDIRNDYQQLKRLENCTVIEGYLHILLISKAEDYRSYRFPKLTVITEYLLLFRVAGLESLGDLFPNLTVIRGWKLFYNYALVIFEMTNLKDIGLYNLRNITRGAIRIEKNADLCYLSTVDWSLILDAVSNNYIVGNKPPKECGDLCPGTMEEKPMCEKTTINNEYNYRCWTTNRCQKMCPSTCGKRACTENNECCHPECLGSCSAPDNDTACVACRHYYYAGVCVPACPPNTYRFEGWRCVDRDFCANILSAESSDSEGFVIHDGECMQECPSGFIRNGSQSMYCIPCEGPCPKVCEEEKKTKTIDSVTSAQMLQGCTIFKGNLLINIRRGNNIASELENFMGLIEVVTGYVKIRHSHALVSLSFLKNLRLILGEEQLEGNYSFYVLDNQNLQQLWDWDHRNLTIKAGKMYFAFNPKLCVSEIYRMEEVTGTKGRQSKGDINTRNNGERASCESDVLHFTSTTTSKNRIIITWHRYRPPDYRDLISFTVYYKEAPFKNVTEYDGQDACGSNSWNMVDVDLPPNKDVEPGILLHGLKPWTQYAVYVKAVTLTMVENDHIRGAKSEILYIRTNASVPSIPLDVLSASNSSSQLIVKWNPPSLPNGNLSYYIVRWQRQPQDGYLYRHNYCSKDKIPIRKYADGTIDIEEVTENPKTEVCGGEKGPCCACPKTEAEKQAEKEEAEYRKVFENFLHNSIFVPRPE
Sequence of Insulin-like growth factor 1 receptor (Homo sapiens) (P08069 741-1367 limits assumed): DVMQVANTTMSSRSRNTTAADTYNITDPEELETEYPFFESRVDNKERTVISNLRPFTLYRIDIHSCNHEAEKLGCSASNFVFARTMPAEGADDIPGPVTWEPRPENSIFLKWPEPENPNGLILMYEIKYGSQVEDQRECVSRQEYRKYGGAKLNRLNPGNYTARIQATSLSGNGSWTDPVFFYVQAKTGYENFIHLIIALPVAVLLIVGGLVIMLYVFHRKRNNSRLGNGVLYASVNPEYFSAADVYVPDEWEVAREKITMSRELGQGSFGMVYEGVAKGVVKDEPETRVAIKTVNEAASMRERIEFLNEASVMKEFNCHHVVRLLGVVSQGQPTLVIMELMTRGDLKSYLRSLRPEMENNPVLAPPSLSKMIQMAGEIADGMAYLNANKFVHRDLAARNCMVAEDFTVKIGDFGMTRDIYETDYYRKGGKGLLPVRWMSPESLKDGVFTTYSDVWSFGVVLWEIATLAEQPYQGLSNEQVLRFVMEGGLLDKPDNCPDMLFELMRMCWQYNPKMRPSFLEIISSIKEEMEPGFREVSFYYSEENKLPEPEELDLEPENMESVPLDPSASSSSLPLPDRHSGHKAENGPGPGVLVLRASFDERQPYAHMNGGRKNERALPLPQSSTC
The target in assay [14] is T7, Inhibitor of nuclear factor kappa-B kinase subunit beta (Homo sapiens) (UniProt O14920).
T7 sequence (whole entry): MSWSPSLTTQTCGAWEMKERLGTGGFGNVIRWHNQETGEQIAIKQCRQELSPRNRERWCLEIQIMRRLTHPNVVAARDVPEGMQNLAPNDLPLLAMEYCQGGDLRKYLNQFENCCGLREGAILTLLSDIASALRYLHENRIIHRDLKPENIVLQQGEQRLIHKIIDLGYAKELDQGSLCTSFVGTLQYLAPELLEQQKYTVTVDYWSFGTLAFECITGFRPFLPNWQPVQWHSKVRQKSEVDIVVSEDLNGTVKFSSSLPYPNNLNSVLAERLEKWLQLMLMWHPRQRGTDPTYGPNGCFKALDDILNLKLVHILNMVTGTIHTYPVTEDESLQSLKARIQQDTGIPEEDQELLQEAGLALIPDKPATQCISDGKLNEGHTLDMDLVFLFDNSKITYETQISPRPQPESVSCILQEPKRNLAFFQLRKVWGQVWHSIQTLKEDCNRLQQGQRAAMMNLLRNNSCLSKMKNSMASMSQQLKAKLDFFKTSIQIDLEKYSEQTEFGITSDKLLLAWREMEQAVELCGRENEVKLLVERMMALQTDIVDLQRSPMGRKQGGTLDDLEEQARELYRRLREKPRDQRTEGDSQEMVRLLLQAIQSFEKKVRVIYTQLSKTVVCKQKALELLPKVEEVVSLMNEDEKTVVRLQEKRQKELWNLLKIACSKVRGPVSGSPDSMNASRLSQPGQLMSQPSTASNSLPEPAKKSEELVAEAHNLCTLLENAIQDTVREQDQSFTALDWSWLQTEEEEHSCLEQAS
As to conditions: at 1 µM.

The target in assay [15] is T7, Inhibitor of nuclear factor kappa-B kinase subunit beta (Homo sapiens). The note with it: at 10 µM.

SMILES strings stand for the structures.

As to `O=c1cc(N2CCNCC2)oc2c(-c3ccccc3)cccc12`, the residual activity in assay [1] turned out to be 92%; in assay [2] it was 95%; in assay [3], 83%; in assay [4], 85%; in assay [5], 105%; in [6] it was 96%. The residual activity in assay [7] is 98%; in [8] it was 92%; in assay [9] it was 72%; in [10], 54%; in assay [11] it was 91%; in [12] it was 85%. The residual activity is 97% in [13], 99% in assay [14] and 82% in assay [15].
